HP1b binding inh – blocks HP1-beta chromodomain binding to methylated histone tails; P83916; AlphaScreen HP1-beta / biotin-H3K9me3 peptide binding; Potency, µM (titrated, usually from 114 µM), most hits filed as inhibitors; hit rate 0.56% among 390,000; AID 540317; further: nearly all actives have a fitted effect of over 70% in size
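HP1-beta protein (50 nM final) preincubated 30 min at room temperature with biotinylated H3(1-18)K9me3 peptide (50 nM) in PBS pH 7.4, 0.01% Tween-20, then compound added for 30 min. AlphaScreen streptavidin donor/nickel chelate acceptor beads (10 ug/mL final), 30 min dark, luminescence read.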
G9a inh-1 – inhibitors of human histone lysine methyltransferase G9a | Q96KQ7 | G9a H3K9 monomethylation, AlphaScreen, 2 h | Potency, µM (series often up to 102 µM), most hits filed as inhibitors | hit rate 8.8% among 350,000; further: nearly all actives have a fitted effect of over 75% in size
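Enzyme 20 nM + cpd, 15 min RT; add b-H3K9 pep 500 nM / SAM 20 uM; 2 h RT; anti-H3K9me1 Ab 0.5 ug/mL + SA donor / anti-rabbit acceptor beads 20 ug/mL each, 10 min; AlphaScreen read.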
L3MBTL1 block – inhibitors of human L3MBTL1; Q9Y468; AlphaScreen L3MBTL1–H3K9me1 peptide binding; Potency, µM (series often up to 57.1 µM), usual class: inhibitors; hit rate 0.66% among 230,000; AID 485360; further: nearly all actives have a fitted effect of over 60% in size
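First, the protein-peptide complex forms for 30 min at room temperature (L3MBTL1 50 nM, biotinylated H3K9me1 peptide 75 nM). Next, compounds are pin-transferred and incubated 30 min. Finally, AlphaScreen beads are added and read after 30 min.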
BAZ2B block – blocks human BAZ2B | AID 504333 | Q9UIF8 | hit rate 4.4% among 360,000 | AlphaScreen BAZ2B-H3K14Ac peptide displacement | Potency, µM (top dose mostly 114 µM), hits mostly inhibitors; further: nearly all actives have a fitted effect of over 60% in size
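Multi-concentration screen (max 110 uM) measuring displacement of acetylated histone H3 peptide from BAZ2B by AlphaScreen, using 50 nM protein, 50 nM peptide and 10 ug/mL streptavidin donor plus Ni-chelate acceptor beads.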
GLS inhibitor – blocks human kidney-isoform glutaminase activity | O94925 | Potency, µM (highest dose often 45.5 µM), hits mostly inhibitors | hit rate 0.21% among 410,000 | GLS enzymatic activity, qHTS titration
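Coupled fluorescence readout: glutamate oxidase/HRP/Amplex Red detect glutamate formed by hKGA from L-glutamine (1 mM solution added). Buffer 45 mM KH2PO4 pH 8.2, 0.02% Tween-20; reads at t0 and 30 min RT.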
JMJD2A Tudor inh – JMJD2A Tudor domain (human) inhibition. O75164. AlphaScreen JMJD2A-Tudor / H3K4me3 peptide binding. Potency, µM (highest dose often 114 µM), most hits filed as inhibitors. hit rate 4.4% among 390,000; further: nearly all actives have a fitted effect of over 50% in size
JMJD2E confirm – confirmation of inhibitors of human JMJD2E demethylase. AID 2677. Recombinant JMJD2E, FDH-coupled NADH fluorescence (FDH is formaldehyde dehydrogenase). Potency, µM (titrated, usually from 56.8 µM), usual class: inhibitors. hit rate 93% among 140. shares compounds with JMJD2A Tudor inh
FDH counter – FDH (Pseudomonas putida) inhibition counter-screen; FDH enzyme assay, NADH fluorescence kinetic; shares compounds with JMJD2A Tudor inh; Potency, µM (titrated, usually from 56.7 µM), usual class: inhibitors; AID 2680; hit rate 10% among 140
G9a inh-2 – confirmation of human histone methyltransferase G9a inhibitors; shares compounds with JMJD2A Tudor inh; G9a H3K9 monomethylation, AlphaScreen, 2 h; Potency, µM, most hits filed as inhibitors; hit rate 89% among 370; AID 588344; further: nearly all actives have a fitted effect of over 65% in size
RGS4 confirm – inhibits human RGS4, hit validation; shares compounds with JMJD2A Tudor inh; RGS4 GAP activity, Transcreener GDP fluorescence polarization; Potency, µM, most hits filed as inhibitors; hit rate 80% among 25; AID 602388
Large screens that a line does not name were inactive (follow-up assays come after a bar, where shown). Hits are enriched below; roughly 10% of the tested compounds scored in any of these assays. The call rests on the fitted dose curve; in most records, active means well fitted curve in the direction sought with a large enough effect; inconclusive means small, poorly fitted or top-dose-only effect, or another doubt; inactive means no such curve, though single readings can be large; an effect the other way counts as inactive or inconclusive.

CCCOc1ccc(C(=O)Nc2ccc(N(C)C)cc2)cc1	G9a inh-1 inconclusive (no result: L3MBTL1 block) | G9a inh-2 1
CCn1nnnc1NCc1ccc(N2CCCC2)cc1	HP1b binding inh inconclusive, G9a inh-1 inconclusive, JMJD2A Tudor inh 20µM | G9a inh-2 10
CSc1ccc(/C=C/c2nc3ccccc3n2S(=O)(=O)c2ccc(Br)cc2)cc1	JMJD2A Tudor inh inconclusive (no result: L3MBTL1 block, BAZ2B block)
CCOC(=O)N1CCc2c(sc(NCc3cccs3)c2C(=O)Nc2cc(OC)ccc2OC)C1	HP1b binding inh inconclusive, G9a inh-1 1.6µM, JMJD2A Tudor inh 3.2µM (no result: L3MBTL1 block) | G9a inh-2 1.1
Cc1cccc(NC(=O)CCNS(=O)(=O)c2ccc3c(c2)CCCC(=O)N3)c1C	none (no result: L3MBTL1 block)
Cn1c(=O)c2c(SCC(=O)NCc3ccco3)nc(-c3ccccc3)nc2n(C)c1=O	none (no result: L3MBTL1 block)
CCOCCOC(=O)c1[nH]c2c(c1C)C(=O)CC(c1ccc(N(C)C)cc1)C2 (configuration not stated)	G9a inh-1 inconclusive, BAZ2B block inconclusive, JMJD2A Tudor inh inconclusive | G9a inh-2 inconclusive
Cc1ccc(C)c(C(=O)CSc2nc(-c3ccccc3)nc3c2CCCC3)c1	none (no result: L3MBTL1 block)
Cc1nc2ccc(NC(=O)c3ccc(Cl)nc3)cc2s1	G9a inh-1 inconclusive (no result: L3MBTL1 block)
Cc1cc2cc(C(c3nnnn3Cc3ccco3)N3CCc4ccccc43)c(=O)[nH]c2cc1C (configuration not stated)	G9a inh-1 11µM, BAZ2B block inconclusive, JMJD2A Tudor inh inconclusive | RGS4 confirm 6.7
Cc1ccc(CNc2ccc(N3CCOCC3)cc2)s1	HP1b binding inh inconclusive, G9a inh-1 inconclusive, BAZ2B block 45µM, JMJD2A Tudor inh 50µM (no result: L3MBTL1 block) | G9a inh-2 10
CCOc1ccc(C(C)NC(=S)NC2CCCCC2)cc1OCC (configuration not stated)	none (no result: L3MBTL1 block)
COc1ccccc1/C=C/c1nc2ccccc2n1C(C)C	none (no result: L3MBTL1 block)
CN(C)/N=N\c1nc[nH]c1C(N)=O	none (no result: HP1b binding inh, L3MBTL1 block, BAZ2B block, GLS inhibitor, JMJD2A Tudor inh)
COc1cc(/C=C2\SC(=S)N(CC(=O)O)C2=O)ccc1OC(=O)c1ccco1	G9a inh-1 inconclusive (no result: L3MBTL1 block)
Cc1cccc(NC(=O)c2c(NC(=O)c3ccccc3)sc3c2CCCC3)c1	G9a inh-1 1.3µM, BAZ2B block 56µM, JMJD2A Tudor inh 79µM (no result: L3MBTL1 block) | G9a inh-2 2
COCC(=O)Nc1ccc(N(C)C)cc1	G9a inh-1 2.5µM | G9a inh-2 3.2
CCCCOC(=O)Nc1ccc(N(C)C)cc1	HP1b binding inh inconclusive, G9a inh-1 1.6µM, BAZ2B block 40µM, JMJD2A Tudor inh 79µM | G9a inh-2 1.6
COc1cccc(NC(=O)Cc2nnc(SCC(=O)c3ccccc3)n2C)c1	G9a inh-1 0.35µM | G9a inh-2 0.71
CN(C)c1ccc(NC(=O)CN2CCN(S(=O)(=O)c3cc(Cl)ccc3Cl)CC2)cc1	HP1b binding inh inconclusive, G9a inh-1 1.4µM, BAZ2B block 35µM, JMJD2A Tudor inh inconclusive (no result: L3MBTL1 block) | G9a inh-2 4.5
